# Source: PubChem BioAssay
# D2 antagonist: D2 dopamine receptor (human) antagonism. AID 485344. inhibition, % at 10 µM. 340,000 compounds, 2% hits. P14416. HEK293 TREx D2 cells, calcium flux, dopamine EC80; in the data active = inhibition above about 30%; inactive = below that, where a call was filed; note: 0% is about no effect
# Target sequence (P14416 whole entry, looked up): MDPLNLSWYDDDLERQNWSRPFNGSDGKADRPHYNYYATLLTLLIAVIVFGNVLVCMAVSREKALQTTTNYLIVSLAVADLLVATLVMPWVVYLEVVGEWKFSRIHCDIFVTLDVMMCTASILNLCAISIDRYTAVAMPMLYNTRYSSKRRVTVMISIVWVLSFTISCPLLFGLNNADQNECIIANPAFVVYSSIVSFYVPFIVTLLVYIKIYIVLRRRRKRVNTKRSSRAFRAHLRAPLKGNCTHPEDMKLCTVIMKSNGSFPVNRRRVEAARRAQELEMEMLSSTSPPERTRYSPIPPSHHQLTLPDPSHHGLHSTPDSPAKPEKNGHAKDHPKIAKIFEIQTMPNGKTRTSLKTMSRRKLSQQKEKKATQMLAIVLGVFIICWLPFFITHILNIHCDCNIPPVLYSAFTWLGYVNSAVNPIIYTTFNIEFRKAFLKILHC
#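 Compounds are added to dye-loaded, induced HEK293 T-REx cells coupled to calcium release via D2; after a 3 min kinetic read an EC80 dopamine stimulus is given and fluorescence is recorded for 3 more min.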
# D2 PAM-1: human D2 receptor positive allosteric modulation | DiscoveRx D2 beta-arrestin cells, luminescence, 90 min; 100% = 57 uM dopamine signal | 360,000 compounds, 0.23% hits | potentiation, % (test concentration not listed) | P14416; in the data active = potentiation above about 50%; inconclusive = mostly about 30% to 49%
#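 PathHunter beta-arrestin assay in DiscoveRx D2 cells. Compounds were added with an EC20 of dopamine (50 nM final) for 90 min at 37 deg C. Luminescence was read 1 h after detection reagent, with 57 uM dopamine as the EC100 control.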
# D2 ag-1: D2 dopamine receptor (human) agonism; P14416; HEK293 T-REx D2 cells, calcium flux agonist mode; activation, % at 2 µM; 340,000 compounds, 0.53% hits; AID 485358;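 active = activation over 3 SD above normal in the single-dose calcium agonist read, cut at about 30% in these data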; note: 0% is about no effect
#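 Tetracycline-induced HEK293 Trex cells with D2 receptor force-coupled to calcium signaling, plated overnight at 30 C and loaded with no-wash calcium dye. Calcium flux read kinetically for 180 s after compound addition; responses flag agonists.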
# D2 PAM-2: positively modulates the human D2 dopamine receptor allosterically | P14416 | potentiation, % at 10 µM | 340,000 compounds, 0.34% hits | HEK293 T-REx D2, calcium flux, EC20 dopamine potentiation;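 active = potentiation over 3 SD above the plate norm, cut at about 30% in these data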; note: 0% is about no effect
#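 Primary screen. Calcium kinetics in induced HEK293 T-REx D2 cells: compound pre-addition 180 s, EC20 dopamine, 180 s more.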
# D2 ag-2: human D2 receptor agonism in beta-arrestin assay; 360,000 compounds, 0.084% hits; DiscoveRx PathHunter D2 beta-arrestin, luminescence, 90 min; 100% = 57 uM dopamine signal; activation, % (no concentration beside the values); AID 624465; in the data active = activation above about 40%; inconclusive = between about 15% and that limit
#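 Agonist mode: compounds alone added to overnight-plated D2 PathHunter cells for 90 min at 37 C, with 57 uM final dopamine (EC100) defining full response. Beta-arrestin recruitment detected by chemiluminescent reagent, read after 1 h at ambient temperature.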
# Active calls of the source: *; ? = inconclusive; . = no result given. Most compounds without a hit are left out; they make up all but 2.4% or so of the library.
SMILES,D2 antagonist,D2 PAM-1,D2 ag-1,D2 PAM-2,D2 ag-2
COc1ccccc1-c1cc(C(=O)N/N=C/c2ccc(C)s2)c2ccccc2n1,48*,-42,-1,-29,-7
O=C(CSc1nc2sc3c(c2c(=O)[nH]1)CCCC3)NCCO,42*,-8,0,-8,-6
Cc1cc(C)c(NC(=O)C2CCCN(S(=O)(=O)c3c(C)noc3/C=C/N(C)C)C2)c(C)c1 (configuration not stated),33*,-3,0,-1,-2
Cc1ccc(S(=O)(=O)c2nc(-c3cccs3)oc2SCc2ccc(F)cc2)cc1,.,.,3,1,.
COc1ccc(C(CNC(=O)c2oc3ccccc3c2C)N2CCCC2)cc1 (configuration not stated),76*,-35,1,-28,-4
Fc1ccc(-c2csc(=Nc3cccc(C(F)(F)F)c3)n2Cc2ccc3c(c2)OCO3)cc1,.,.,0,-1,.
O=C(Nc1nc2c(s1)CN(Cc1ccccc1)CC2)c1cccc(S(=O)(=O)N2CCc3ccccc32)c1,41*,-4,9,-20,1
Cc1cccc(C(=O)OCC(=O)N2CCCCCC2)c1,31*,-16,0,11,0
COC(=O)c1cc(Cl)c(NC(=O)c2cc3ccccc3o2)cc1OC,32*,-11,1,-5,-1
CCOC(=O)c1ccc(NC(=O)CSC2=NC(=O)C(CC)C(=O)N2)cc1 (configuration not stated),47*,-14,1,4,-3
O=C(O)Cn1cc(/C=N/NC(=O)c2cc3cc(Br)ccc3o2)c2ccccc21,-22,-4,0,-21,2
CC(C)(C)NC(=O)C1CC(=O)OC1(C)C (configuration not stated),-5,8,0,33*,-1
Cc1ccccc1NS(=O)(=O)c1ccc(C)c(NS(C)(=O)=O)c1C,33*,-6,0,-13,2
Cc1ccc(CN2CCN(CCC(C)C)C(CCO)C2)s1 (configuration not stated),57*,-18,0,-25,-3
CN1CCN(S(=O)(=O)c2ccc(Oc3ccc(F)cc3Br)nc2)CC1,5,-1,2,10,-1
CCN1CCC(N(Cc2cccc(OC)c2)C(=O)Nc2cccc(C(F)(F)F)c2)CC1,.,.,1,-12,.
CCOc1ccc(/C=N/n2c(-c3ccccc3)n[nH]c2=S)cc1,41*,-1,-2,-8,?
S=c1[nH]nc(C2CCCCC2)n1/N=C/c1ccc(Cl)cc1,5,-4,0,-4,4
OC(COCc1ccccc1)CN1CCc2ccccc2C1 (configuration not stated),47*,-27,0,-27,-1
Cc1noc(C(=O)Nc2ccc3c(c2)OCO3)c1Cl,54*,-5,0,-16,-1
CC(C)N1CCN(Cc2cccs2)CC1CCO (configuration not stated),.,-2,.,.,0
Cc1cc(F)ccc1Oc1cc(NN2CCCCC2)c([N+](=O)[O-])cc1[N+](=O)[O-],30*,-6,0,1,0
COc1ccc(OCc2ccc(-c3nc(C#N)c(N4CCN(C)CC4)o3)o2)cc1,.,.,-1,.,.
COc1cc(NC(=O)CSc2ccc(-c3sc(C)nc3C)nn2)cc(OC)c1,.,.,.,1,.
CS(=O)(=O)c1ccc(NCC2CCCO2)c([N+](=O)[O-])c1 (configuration not stated),-1,-9,0,125*,-5
SMILES,D2 antagonist,D2 PAM-1,D2 ag-1,D2 PAM-2,D2 ag-2
C/C=C1\NC(=O)[C@H](CC(N)=O)N(C)C(=O)C([C@@H](C)O)NC(=O)C(CCCc2ccc(OC)cc2)NC(=O)[C@H](C(C)C)NC(=O)/C(=C\C)NC(=O)[C@H](O)[C@@H](C[C@@H](O)CCCCCCC)NC(=O)[C@H](C)NC(=O)CN(C)C(=O)[C@H](CCC(N)=O)NC1=O (some centres not stated),.,13,.,.,8
CN(C)C1(CNC(=O)c2cccc(S(=O)(=O)NCc3ccccc3)c2)CCCCC1,45*,-6,0,3,-6
COc1ccc(Cl)cc1NC(=O)CN1c2ccccc2S(=O)(=O)c2ccccc21,.,.,-1,-7,.
COc1cccc(Cc2nc3ccccc3nc2SCC(=O)NCc2ccc(C)cc2)c1,.,.,1,.,.
O=c1[nH]c(Nc2ccc3c(c2)OCCO3)nnc1Cc1ccccc1,49*,-14,0,2,-2
CCOc1ccccc1NC(=O)c1ccc(CN2CCc3ccccc3C2)cc1,54*,-20,1,-19,-1
O=C(CC(c1cccs1)N1Cc2ccccc2C1=O)Nc1ccccc1F (configuration not stated),.,.,-1,-6,.
CC(=O)Nc1ccc(C(=O)Nc2ccc(S(=O)(=O)N3CCOCC3)cc2)cc1,-6,1,1,3,4
Cc1ccc(C(=O)N2CCCC(CCC(=O)N3CCN(c4ccccn4)CC3)C2)cc1 (configuration not stated),4,-7,0,5,-1
COC(=O)c1ccccc1-c1c2ccc(=N)cc-2oc2cc(N)ccc12,77*,-15,97*,-20,-16
COCCCN1C(=O)c2ccc(C(=O)NCc3ccccn3)cc2C1=O,-4,-15,0,32*,1
CC(C)Nc1nc(Cl)nc(NN(C)c2nc(N(C)C)nc(N(C)C)n2)n1,34*,0,-1,-9,-4
CCOC(=O)c1[nH]c(C)c(C(=O)NCCc2ccccc2)c1C,.,.,0,-6,.
O=C1C(NS(=O)(=O)c2cccs2)=C(N2CCN(Cc3ccccc3)CC2)C(=O)c2ccccc21,39*,-18,-1,-23,7
Cc1ccc(CNc2nc3cc(-c4ccccc4)sc3c(=O)n2C)c(C)c1,.,-4,.,.,53*
CCCCOC(=O)c1cccc(NC(=O)/C=C/c2ccccc2Cl)c1,.,.,2,9,.
COc1ccc2oc(C(=O)OCC(=O)N3CCN(C(C)=O)CC3)c(C)c2c1,-9,28,1,-2,-4
O=C(O)c1ccc(N/N=C/C2=C(N3CCOCC3)C(=C\c3ccccc3)/CC2)cc1,10,51*,11,-5,11
Cn1c(=O)oc2cc(S(=O)(=O)N3CCC(C(=O)N4CCN(c5ccccc5F)CC4)CC3)ccc21,.,.,.,9,.
O=C(O)c1ccc2nc3c(nc2c1)-c1ccccc1C3=O,34*,-17,1,8,-5
COCCNC(=O)CSc1nc(-c2cc(OC)c(OC)c(OC)c2)[nH]c1-c1ccc(Cl)cc1,.,.,0,-24,.
S=c1[nH]nc(C2CCCCC2)n1/N=C/c1ccc(Br)cc1,36*,-4,2,5,13
CSc1cccc(CNC(=O)C2CCC(=O)N(CCCN3CCCC3=O)C2)c1 (configuration not stated),86*,-1,0,-24,4
O=C(O)c1cccc(N/N=C/c2cccc3ccccc23)c1,-6,5,-1,47*,-1
COC(=O)C1=C(C)N(c2ccc(Cl)c(Cl)c2)C(=O)C1,32*,-23,1,-4,-3
